# In PubChem BioAssay AID2283364 (EPA ToxCast):
# Records with an inconclusive call do not appear. Activity calls are given as the source filed them. Rule for the calls: active = hit-call score of the fitted dose curve at least 0.9, where 1 is the maximum; inconclusive = response in the unintended direction; inactive = score below 0.9.
# Target: human FK-506 Binding Protein (FKBP12), FKBP1A (gene 2280) (UniProt P62942)
# Assay: NVS_OR_hFKBP12: NovaScreen (NVS) Nuclear Receptor Binding Assay for human FK-506 Binding Protein (FKBP12)
# Description: NVS_OR_hFKBP12 is a biochemical, single-readout assay that uses extracted gene-proteins from E. coli in a cell-free assay. Measurements were taken 0.75 hour after chemical dosing in a 48-well plate.NVS_OR_hFKBP12 is one of one assay component(s) measured or calculated from the NVS_OR_hFKBP12 assay. It is designed to make measurements of radioligand binding, a form of binding reporter, as detected with scintillation counting signals by Filter-based radiodetection technology.Data from the assay component NVS_OR_hFKBP12 was analyzed into 1 assay endpoint. This assay endpoint, NVS_OR_hFKBP12, was analyzed in the positive analysis fitting direction relative to DMSO as the negative control and baseline of activity. Using a type of binding reporter, loss-of-signal activity can be used to understand changes in the binding as they relate to the gene FKBP1A. Furthermore, this assay endpoint can be referred to as a primary readout, because the performed assay has only produced 1 assay endpoint. To generalize the intended target to other relatable targets, this assay endpoint is annotated to the misc protein intended target family, where the subfamily is chaperone.
# Binding assays used specific radioligands (tritiated, iodinated) with non-radioactive competitive displacement ligands in agonist or antagonist protocols (as indicated) and various reference compounds and inhibitors to titrate specific binding to receptors and transporters. Most enzyme assays (CYPs, kinases, phosphatases, proteases, HDACs) used recombinant protein and specific substrates (fluorescence mostly, some colorimetric and radioactive) and inhibitors, followed by a biochemical separation of substrate and product. All assays for the biochemical HTS were initially run in duplicate at a single concentration (10 uM for CYP450 assays and 25 uM for all others). Assay-chemical combinations meeting a pre-defined threshold (e.g., 30% inhibition and other criteria defined below) were then run in singleton concentration-response format with maximum concentration of 20 uM for CYPs and 50 uM for all others. Each assay was run with positive and negative controls, and concurrent controls on every plate. The follow-up (secondary) screen tested active chemical-pairs in concentration series, as well as a few additional assays not tested in the primary screen, some selected negative inactives, and several cases re-run in the concentration series for confirmatory purposes.
# Chain of human FK-506 Binding Protein (FKBP12), FKBP1A (gene 2280) (P62942 whole entry, looked up): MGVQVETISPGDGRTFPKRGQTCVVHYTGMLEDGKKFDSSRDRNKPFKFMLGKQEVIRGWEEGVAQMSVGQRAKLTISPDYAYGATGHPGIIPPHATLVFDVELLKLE
row,Compound,outcome
1,CO/N=C(/C1=NOCCO1)c1ccccc1Oc1ncnc(Oc2ccccc2Cl)c1F,inactive
2,Cc1ccn2nc(S(=O)(=O)Nc3c(F)cccc3F)nc2n1,inactive
3,c1ccc(-c2ccccc2)cc1,inactive
4,COC(=O)C=C(C)OP(=O)(OC)OC,inactive
5,O=C(O)c1nc(Cl)ccc1Cl,inactive
6,CC[C@H](C)[C@H]1O[C@]2(C=C[C@@H]1C)C[C@@H]1C[C@@H](C/C=C(\C)[C@@H](O[C@H]3C[C@H](OC)[C@@H](O[C@H]4C[C@H](OC)[C@@H](O)[C@H](C)O4)[C@H](C)O3)[C@@H](C)/C=C/C=C3\CO[C@@H]4[C@H](O)C(C)=C[C@@H](C(=O)O1)[C@]34O)O2 (tested in a mixture with another compound),inactive
7,Cc1cc(C)nc(NC(=O)NS(=O)(=O)c2ccccc2C(=O)OC2COC2)n1,inactive
8,COP(=S)(OC)SCn1nnc2ccccc2c1=O,inactive
9,CNC(=O)Oc1ccccc1OC(C)C,inactive
